In PubChem BioAssay:
Unmarked numbers belong to inactive results. A call without a number means that no potency is given here. For some of these results: Potency and affinity values are given separately. Calls of active or inactive are those of the source. Unless noted, how the calls were made is not given here.

Columns and labels:
[1] = antimalarial activity against Dd2 strain (AID 2302;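 active means growth inhibition above 50% at the single 2 µM test dose, taken to imply half-maximal potency below 2 µM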); conditions: P. falciparum Dd2 in RBCs, LDH growth readout, 72 h; at 2 µM; hits give high values
[2] = HepG2 cytotoxicity, primary screen, cytotoxicity control for P. falciparum antimalarial project, cell-based, ATP luminescence (AID 2303;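 active means inhibition above 50%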); conditions: HepG2 viability, 24-48 h, at 10 µM, hits give high values
[3] = molecular target: L-lactate dehydrogenase (Plasmodium falciparum (isolate CDC / Honduras)) (UniProt Q27743); experiment: PfLDH activity inhibition – cell lysate, 3D7 strain, counter-screen for P. falciparum growth inhibition project (AID 2304); conditions: P. falciparum 3D7 crude extract, LDH APAD/NBT absorbance; at 2 µM; hits give high values
[4] = inhibition of 3D7 malaria parasite growth – strain 3D7 (AID 2306); conditions: P. falciparum 3D7 erythrocytic growth, LDH absorbance, 72 h; at 2 µM; hits give high values
[5] = molecular target: Calcium-dependent protein kinase 1 (Plasmodium falciparum (isolate 3D7)) (UniProt P62344); experiment: PfCDPK1 kinase inhibitors, biochemical, TCAMS library (AID 1159585; cut-off not given, nearly all actives have IC50 up to about 0.98 µM;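 further: inhibitors leave more ATP so luminescence rises with inhibition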); conditions: recombinant PfCDPK1, Kinase-Glo ATP depletion luminescence
[6] = molecular target: Plasmodium falciparum protein kinase 6 (PK6, PF3D7_1337100) (UniProt Q8IDW1); experiment: PfPK6 kinase inhibitors, biochemical, TCAMS library (AID 1159586); conditions: recombinant PfPK6, Kinase-Glo ATP depletion luminescence
[7] = molecular target: Protein kinase 7 (PK7), Plasmodium falciparum 3D7 (PF3D7_0213400) (UniProt Q7YTF7); experiment: inhibition of Plasmodium PK7 catalytic activity – biochemical, TCAMS antimalarial set, Kinase-Glo luminescence (AID 1159587); conditions: recombinant PfPK7, Kinase-Glo ATP depletion luminescence
[8] = molecular target: Calcium-dependent protein kinase 4 (Plasmodium falciparum (isolate 3D7)) (UniProt Q8IBS5); experiment: PfCDPK4 kinase inhibitors, biochemical, TCAMS library (AID 1159588; cut-off not given, nearly all actives have IC50 up to about 0.91 µM); conditions: recombinant PfCDPK4, Kinase-Glo ATP depletion luminescence
Calcium-dependent protein kinase 4 (Plasmodium falciparum (isolate 3D7)), sequence (Q8IBS5 whole entry, looked up): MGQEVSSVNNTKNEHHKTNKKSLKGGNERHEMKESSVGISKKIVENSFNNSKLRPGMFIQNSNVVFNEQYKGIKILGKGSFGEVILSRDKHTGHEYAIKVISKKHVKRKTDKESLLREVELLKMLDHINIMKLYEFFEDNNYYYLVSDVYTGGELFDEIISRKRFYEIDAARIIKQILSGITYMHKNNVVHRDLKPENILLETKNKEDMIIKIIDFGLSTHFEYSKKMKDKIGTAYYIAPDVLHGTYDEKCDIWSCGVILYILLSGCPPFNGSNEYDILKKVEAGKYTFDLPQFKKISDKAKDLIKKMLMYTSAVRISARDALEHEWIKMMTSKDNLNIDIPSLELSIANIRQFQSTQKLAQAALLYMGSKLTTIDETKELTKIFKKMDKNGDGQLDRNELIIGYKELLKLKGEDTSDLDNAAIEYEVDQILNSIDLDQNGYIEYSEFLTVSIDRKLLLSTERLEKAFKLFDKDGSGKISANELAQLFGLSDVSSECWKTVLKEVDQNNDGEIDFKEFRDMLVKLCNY

Protein kinase 7 (PK7), Plasmodium falciparum 3D7 (PF3D7_0213400), sequence (Q7YTF7 1-343): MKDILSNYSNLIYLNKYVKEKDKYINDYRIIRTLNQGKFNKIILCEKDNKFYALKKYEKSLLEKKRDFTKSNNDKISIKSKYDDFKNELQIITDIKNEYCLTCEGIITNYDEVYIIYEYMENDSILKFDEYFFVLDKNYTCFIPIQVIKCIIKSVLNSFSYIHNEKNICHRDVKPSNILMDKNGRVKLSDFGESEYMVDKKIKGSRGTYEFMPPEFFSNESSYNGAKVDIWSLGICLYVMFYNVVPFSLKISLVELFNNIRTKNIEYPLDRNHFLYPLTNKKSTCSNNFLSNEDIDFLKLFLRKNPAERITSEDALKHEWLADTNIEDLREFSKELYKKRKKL
Calcium-dependent protein kinase 1 (Plasmodium falciparum (isolate 3D7)), sequence (P62344 whole entry, looked up): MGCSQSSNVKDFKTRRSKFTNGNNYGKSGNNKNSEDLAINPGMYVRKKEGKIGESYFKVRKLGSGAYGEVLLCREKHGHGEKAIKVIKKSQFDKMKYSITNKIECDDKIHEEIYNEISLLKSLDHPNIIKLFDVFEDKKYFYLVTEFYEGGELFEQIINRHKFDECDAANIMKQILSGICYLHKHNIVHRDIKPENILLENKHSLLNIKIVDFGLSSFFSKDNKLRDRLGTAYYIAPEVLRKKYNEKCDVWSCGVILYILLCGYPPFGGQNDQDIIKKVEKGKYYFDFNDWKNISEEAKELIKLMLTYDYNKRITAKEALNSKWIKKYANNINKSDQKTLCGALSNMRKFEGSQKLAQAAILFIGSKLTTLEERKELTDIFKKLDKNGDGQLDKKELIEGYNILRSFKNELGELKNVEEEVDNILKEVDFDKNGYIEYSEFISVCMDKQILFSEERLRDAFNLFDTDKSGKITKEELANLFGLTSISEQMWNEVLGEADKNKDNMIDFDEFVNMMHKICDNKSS
Plasmodium falciparum protein kinase 6 (PK6, PF3D7_1337100), sequence (Q8IDW1 1-305): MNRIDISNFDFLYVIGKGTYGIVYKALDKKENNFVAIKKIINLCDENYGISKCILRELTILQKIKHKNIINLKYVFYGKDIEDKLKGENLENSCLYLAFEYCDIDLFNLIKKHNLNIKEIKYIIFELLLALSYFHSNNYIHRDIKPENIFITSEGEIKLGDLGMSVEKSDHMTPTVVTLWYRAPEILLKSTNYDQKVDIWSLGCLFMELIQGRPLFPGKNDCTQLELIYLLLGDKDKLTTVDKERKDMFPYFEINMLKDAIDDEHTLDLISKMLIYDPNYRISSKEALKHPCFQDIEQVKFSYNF
L-lactate dehydrogenase (Plasmodium falciparum (isolate CDC / Honduras)), sequence (Q27743 whole entry, looked up): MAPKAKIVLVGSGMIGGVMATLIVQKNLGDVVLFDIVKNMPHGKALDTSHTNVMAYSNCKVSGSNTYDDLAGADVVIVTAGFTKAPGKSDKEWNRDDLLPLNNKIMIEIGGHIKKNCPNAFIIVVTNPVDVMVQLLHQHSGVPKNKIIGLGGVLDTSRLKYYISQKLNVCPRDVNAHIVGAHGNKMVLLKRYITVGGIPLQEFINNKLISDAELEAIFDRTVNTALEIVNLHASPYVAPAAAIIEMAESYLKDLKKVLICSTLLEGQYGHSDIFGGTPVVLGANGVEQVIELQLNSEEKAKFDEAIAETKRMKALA

Row | Structure (SMILES) | growth inhibition [1] | inhibition [2] | inhibition [3] | growth inhibition [4] | outcome [5] | outcome [6] | outcome [7] | outcome [8]
1 | CN=C(NC)c1cccc(NC(=O)C=Cc2ccc(C=CC(=O)Nc3cccc(C(=NC)NC)c3)cc2)c1 | 99% (active) | 21% | 2% | 98% (active) | inactive | inactive | inactive | inactive
2 | CCCc1cc(C)ccc1OCCCON1C(N)=NC(N)=NC1(C)C | 97% (active) | 64% (active) | 2% | 97% (active) | inactive | inactive | inactive | inactive
3 | O=C(Nc1ccccc1)Nc1cccc(-c2nn3c(OCC4CCCCN4)cccc3c2-c2ccncc2)c1 (stereo not given) | 82% (active) | 9% | -7% | 97% (active) | inactive | inactive | inactive | inactive
4 | CC(C)Cc1nc(N)nc(N)c1-c1ccc(Cl)cc1 | 3% | 5% | 6% | 96% (active) | inactive | inactive | inactive | inactive
5 | O=C(Nc1ccc(Cn2ncc(N3CCCNCC3)c(Cl)c2=O)cc1)Nc1ccc(F)cc1[N+](=O)[O-] | -3% | 11% | -4% | 90% (active) | inactive | inactive | inactive | inactive
6 | Cc1cc(Nc2ccc(O)cc2)nc2cc(O)ccc12 | 9% | 0% | -2% | 100% (active) | inactive | inactive | inactive | inactive
7 | CC(C)(C)c1ccc(CN2CCC(CNC(=O)c3cc(-c4ccccc4F)cs3)C2)cc1 (stereo not given) | 98% (active) | 46% | 4% | 100% (active) | inactive | inactive | inactive | inactive
8 | Cc1cc(N(C)C)nc(Nc2ccc(NC(=O)Nc3ccccc3)cc2)n1 | 100% (active) | 10% | -2% | 101% (active) | inactive | inactive | inactive | inactive
9 | CC(=O)Nc1cccc(C(=O)Nc2cccc(-c3ccc(-c4nc5ccc(F)cc5[nH]4)s3)c2)c1 | 30% | 88% (active) | -1% | 94% (active) | inactive | inactive | inactive | inactive
10 | COc1ccc(NC(=O)[C@H](C)Nc2cc(C)nc(NCC3CCCCC3)n2)cc1 | 13% | 12% | -3% | 92% (active) | inactive | inactive | inactive | inactive
11 | Cc1cc(N[C@@H](Cc2ccccc2)C(=O)NCCc2ccccc2)nc(NCCOc2ccccc2)n1 | 14% | 10% | -3% | 95% (active) | inactive | inactive | inactive | inactive
12 | Cc1cc(C)c(C)c(OCCCON2C(N)=NC(N)=NC2(C)C)c1C | 95% (active) | 64% (active) | -4% | 94% (active) | inactive | inactive | inactive | inactive
13 | CCOCCCn1c(=N)c(C(=O)NC(C)c2ccccc2)cc2c(=O)n3cccc(C)c3nc21 (stereo not given) | 31% | 24% | -4% | 95% (active) | inactive | inactive | inactive | inactive
14 | CC(C)N1CCN(C(CN2CCN(CCCOc3ccc4nonc4c3)CC2)c2ccc(F)cc2)CC1 (stereo not given) | 40% | -3% | -3% | 97% (active) | inactive | inactive | inactive | inactive
15 | CCC(CC)N1C(=O)C(c2ccccc2)(c2ccccc2)N=C1N | 61% (active) | 14% | -7% | 96% (active) | inactive | inactive | inactive | inactive
16 | C=CCOC(=O)N1CCC(CNCc2cccc(-c3cccc(-c4nc5c(C)cccc5[nH]4)c3)c2)C1 (stereo not given) | 69% (active) | 22% | -2% | 102% (active) | inactive | inactive | inactive | inactive
17 | O=C(Nc1ccc(Cl)cc1)c1cc(Cl)ccc1NC(=O)C1(c2ccc(Cl)cc2)CCCC1 | 29% | 13% | -4% | 85% (active) | inactive | inactive | inactive | inactive
18 | Fc1ccc(C=NNc2nc3ccccc3[nH]2)cc1 | 58% (active) | -7% | -2% | 98% (active) | inactive | inactive | inactive | inactive
19 | CNC(=O)C(NC(=O)c1ccccc1C(=O)OC)c1ccccc1 (stereo not given) | 2% | 4% | 3% | 96% (active) | inactive | inactive | inactive | inactive
20 | COc1ccc(-c2nc(NCc3ccccc3)c3cc(OC)c(OC)cc3n2)cc1 | 100% (active) | 15% | -1% | 101% (active) | inactive | inactive | inactive | inactive
